The panel holds about 83,000 compounds, 20% with a hit somewhere; the sample as a whole holds those more often.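 Values shown are percent growth following 48 h exposure of cells in 96-well plates to a single concentration of compound; below 10 was considered active.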 Active and inactive are the calls of the source.

The subject of the assay is SW-620 colon. Briefly: NCI-60 one-dose screen, 48 h (100 = growth as untreated, 0 = no growth, -100 = all killed). To be noted: 10 µM.
For the molecule `c1ccc(Sc2ccccc2)cc1`, the growth is 107% (inactive).

For the molecule `CCCCC(O)c1ccccc1` (centres undefined), the growth is 108% (inactive). Then `C[N+](C)=c1ccc2nc3c(cc(Nc4ccccc4)c4ccccc43)oc-2c1`, with 56% (inactive).

Consider `CCc1nc(N)nc(N)c1-c1ccc(Cl)cc1`, for which the growth is 27.2% (inactive). For the molecule `FC(F)(F)c1ccc2c(c1)N(CCCN1CCN(C3CC3)CC1)c1ccccc1S2`, the growth is 38.9% (inactive). Then `N#CC(=Nc1cccc(F)c1)C1=C(O)c2ccccc2C1=O`, with 95.4% (inactive); and `COC(=O)c1ccccc1N(C)C`, with 107% (inactive).

With `COc1ccc(C(=O)C(Br)C(Br)C(=O)O)cc1` (centres undefined), the growth was 113% (inactive). Then `COC1=CC(=O)c2nc(Cl)ccc2C1=O`, with -59.8% (active). Turning to `O=C(NCc1ccco1)Nc1c(Cl)cc(Cl)cc1Cl`, the growth is 102% (inactive). Then `O=[N+]([O-])c1cccc(N=Nc2ccc(O)cc2O)c1`, with 55.7% (inactive); and `CC[N+](C)(CC)CCO`, with 100% (inactive); and `COc1cc(/C=C/C(=O)c2ccccc2)cc(OC)c1OC`, with 12.3% (inactive). The result for `N#Cc1c(N)sc(=S)c2c1CCCC2` reads 112% (inactive). Then `CNc1nc(NC)c2cn[nH]c2n1`, with 106% (inactive); and `NCCC(=O)c1ccc(Cl)cc1`, with 102% (inactive); and `C[C@]12CC[C@@H]3c4ccc(OCC(=O)O)cc4CC[C@H]3[C@@H]1CCC2=O`, with 102% (inactive).

Consider `COc1ccc(NC(=O)CCl)cc1`, for which the growth was 98.3% (inactive). The result for `O=[N+]([O-])c1ccc(CO)cc1` reads 102% (inactive). Then `NNc1ccccc1C(=O)O`, with 101% (inactive). As to `c1ccc(Cc2ccccc2)cc1`, the growth was 106% (inactive).

Turning to `S=c1[nH]ccn1-c1ccccc1Cl`, the growth is 111% (inactive). Then `COc1cc2cc(c1Cl)N(C)C(=O)C[C@H](OC(=O)[C@H](C)N(C)C(C)=O)[C@]1(C)O[C@H]1[C@H](C)[C@@H]1C[C@@](O)(NC(=O)O1)[C@H](OC)C=C/C=C(\C)C2`, with 26.5% (inactive); and `NC(=S)N/N=C/c1ccc(N)cc1`, with 104% (inactive).

Consider `C/C(=N\NC(=O)c1ccccc1N)c1ccccc1O`, for which the growth was 31.6% (inactive). The result for `O=C(O)c1ccccc1NCc1ccco1` reads 102% (inactive); that for `CC(=O)OC(OC(C)=O)C1CCCO1` (centres undefined), 107% (inactive).

On to `CC1(C)Nc2cccc3c(N=Nc4ccc(N=Nc5ccccc5)c5ccccc45)ccc(c23)N1`, for which the growth was 89.4% (inactive). The result for `CCCC1(c2ccccc2)NC(=O)NC1=O` (centres undefined) reads 111% (inactive); that for `CC(=O)Nc1c(C)cc(C)cc1C`, 106% (inactive). Consider `Cc1cc(/C=C/c2ccc3cc(N(C)C)ccc3[n+]2C)c(C)n1-c1ccccc1`, for which the growth is 7.4% (active). Then `CCOc1ccccc1/C=N/Nc1nc2ccccc2o1`, with 102% (inactive); and `C=CCc1cc(C(C)=O)cc(OC)c1O`, with 95.9% (inactive); and `Cc1cc(C)c(CC(=O)O)c(C)c1`, with 102% (inactive). The result for `C=CC[N+](C)(C)C` reads 107% (inactive); that for `CC(=O)OCC1CCCO1` (centres undefined), 87.3% (inactive).

In the case of `CN(C)CCN(Cc1ccccc1)c1ccccc1`, the growth was 102% (inactive).

On to `O=C(O)CSCSCC(=O)O`, for which the growth is 105% (inactive). The result for `COc1cc2c(cc1O)CC[C@@H]1C2CC[C@@]2(C)C1CC[C@@H]2O` (some centres undefined) reads 12.1% (inactive).

(Values after PubChem BioAssay (NCI).)
